From PubChem BioAssay
ROS inducer = raises reactive oxygen species in U2OS cancer cells | U2OS ROS induction, H2DCF-DA fluorescence | ROS induction (% of piperlongumine), % at 10 µM | actives 2% (n = 46,000) | AID 624156; in the data active = ROS induction above about 79%, passing the limit was not always enough
Of the large screens only hits and unclear results are named; the others gave an inactive call. The full list was thinned out, with hits kept by preference.

COc1ccc(CN2C(=O)[C@@H]3[C@H]4C(=O)O[C@H](c5ccccc5)[C@@H](C)N(C)C(=O)CC/C=C/[C@H]4O[C@@]34C=CCN(Cc3ccccc3)C(=O)[C@@H]24)cc1	ROS inducer 121.9
COC(=O)c1ccc(C(=O)Nc2ccc3nc(C4CCCCC4)[nH]c3c2)cc1	none
C[C@@H]1CN([C@H](C)CO)C(=O)Cc2cc(NC(=O)CCCCCC(=O)Nc3ccccc3N)ccc2O[C@@H]1CN(C)Cc1ccc(Cl)c(Cl)c1	ROS inducer 83.7
COc1cccc(NC(=O)c2oc3ccc(S(=O)(=O)N4CC(C)CC(C)C4)cc3c2C)c1 (stereo not given)	none
C=CCN1C(=O)[C@@]2(O[C@@H](CCn3cc([C@H](O)c4ccccc4)nn3)[C@H]([Si](C)(C)c3ccc(OC)cc3)[C@H]2C)c2cc(N3CCOC3=O)ccc21	none
COc1ccc(N(CC(=O)Nc2ccc(I)cc2C)S(C)(=O)=O)cc1Cl	none
C[C@H]1CN([C@@H](C)CO)C(=O)Cc2cc(NS(=O)(=O)c3ccccc3)ccc2O[C@@H]1CN(C)S(=O)(=O)c1ccc(Cl)cc1	none
COCCOC(=O)N1C(=O)[C@@]2(c3ccccc31)[C@H](C(=O)N1CCN(c3ncccn3)CC1)[C@H]1C(=O)O[C@H](c3ccccc3)[C@H](c3ccccc3)N1[C@@H]2c1ccc(OCCO)cc1	ROS inducer 105
COc1ccccc1CN(C)C[C@H]1OCc2cnnn2CCCC(=O)N([C@@H](C)CO)C[C@H]1C	none
COc1ccc(NC(=O)N(C)C[C@@H]2Oc3ccc(NC(=O)NC(C)C)cc3CC(=O)N([C@H](C)CO)C[C@H]2C)cc1	ROS inducer 110
CCOC(=O)c1cncc(C#CCOC(=O)c2c(-c3ccccc3)noc2C)c1	none
COC(=O)C1=C(C)NC2=C(C(=O)CCC2)C1c1ccccc1 (stereo not given)	none
CC(C)NC(=O)N(C)C[C@@H]1Oc2ccc(NC(=O)Nc3ccccc3)cc2CC(=O)N([C@H](C)CO)C[C@H]1C	none
C[C@H](CO)N1C[C@H](C)[C@H](CN(C)Cc2ccc3c(c2)OCO3)Oc2ccc(NC(=O)CCCCCC(=O)Nc3ccccc3N)cc2C1=O	none
Cc1noc(C)c1NC(=O)Nc1ccc2c(c1)CC(=O)N([C@@H](C)CO)C[C@H](C)[C@H](CN(C)Cc1ccc3c(c1)OCO3)O2	ROS inducer 124
O=C(CSc1nnnn1-c1ccc(Cl)cc1)Nc1ccc(Cl)cc1Cl	none
C[C@@H]1CN([C@H](C)CO)C(=O)c2cccc(NC(=O)Nc3ccc4c(c3)OCO4)c2O[C@@H]1CN(C)C(=O)NC1CCCCC1	none
CC(C)NC(=O)Nc1ccc2c(c1)CC(=O)N([C@@H](C)CO)C[C@H](C)[C@H](CN(C)Cc1ccccc1)O2	none
COc1cc(CC2COC(c3ccc(O)c(OC)c3)C2COC2OC(CO)C(O)C(O)C2O)ccc1O (stereo not given)	none
C[C@@H]1CN([C@H](C)CO)C(=O)Cc2cc(NC(=O)CCCCCC(=O)Nc3ccccc3N)ccc2O[C@@H]1CN(C)Cc1ccncc1	none
CCn1c(=N)c(S(=O)(=O)c2ccccc2)cc2c(=O)n3ccccc3nc21	ROS inducer 94
COc1ccc(C(=O)NCc2cccnc2)cc1C(=O)NCc1cccnc1	none
NC(=O)c1c(NC(=O)c2cnn3c(C(F)F)cc(-c4ccccc4)nc23)sc2c1CCC2	none
CN(C)/C=N/n1cnc2sc3c(c2c1=O)CCCC3	none
c1cc(-c2nc(-c3ccc4c(c3)OCCCO4)cs2)ccc1-c1csnn1	none
COc1ccc(S(=O)(=O)N(C)C[C@@H]2Oc3c(NC(=O)Nc4ccc(F)cc4)cccc3C(=O)N([C@@H](C)CO)C[C@@H]2C)cc1	none
O=C(NCc1ccco1)c1cnn2c(C(F)F)cc(-c3ccccc3)nc12	ROS inducer 192.9
Cc1ccc(C)c(NC(=O)C(C)n2sc3ccccc3c2=O)c1 (stereo not given)	none
CCCCn1c(SCC(=O)NCc2ccccc2)nc2c(sc3ccccc32)c1=O	none
COc1ccc(C#Cc2ccc3c(c2)[C@]2(C(=O)N3)[C@H](c3ccccc3OCCO)N3[C@H](c4ccccc4)[C@H](c4ccccc4)OC(=O)[C@H]3[C@@H]2C(=O)N2CCN(c3ncccn3)CC2)cc1	none
Cc1ccc(CNC(=O)c2cc(=O)[nH]c3ccc(Br)cc23)cc1	none
COc1ccc(S(=O)(=O)N(C)C[C@H]2Oc3ccc(NS(C)(=O)=O)cc3C(=O)N([C@@H](C)CO)C[C@H]2C)cc1	none
C[C@H]1CN([C@@H](C)CO)C(=O)Cc2cc(NS(=O)(=O)c3ccc(F)cc3)ccc2O[C@H]1CN(C)Cc1ccc(C(=O)O)cc1	none
COCCOC(=O)N1C(=O)[C@@]2(c3ccccc31)[C@H](c1ccccc1OCCO)N1[C@H](c3ccccc3)[C@H](c3ccccc3)OC(=O)[C@H]1[C@@H]2C(=O)N1CCCCCCC1	ROS inducer 103
Cc1noc(C)c1NC(=O)Nc1ccc2c(c1)CC(=O)N([C@H](C)CO)C[C@H](C)[C@H](CN(C)Cc1ccc3c(c1)OCO3)O2	none
C[C@@H]1CN([C@@H](C)CO)C(=O)Cc2cc(NC(=O)CCC(F)(F)F)ccc2O[C@@H]1CN(C)C(=O)Nc1ccc(F)cc1	none
C=CC[C@@]1(C(=O)NCC(O)CO)N=C(c2ccc(OCCCO)cc2)O[C@@H]1c1ccccc1 (stereo not given in full)	none
C[C@H]1CN([C@@H](C)CO)C(=O)Cc2cc(NS(=O)(=O)c3ccc(Cl)cc3)ccc2O[C@@H]1CN(C)S(=O)(=O)c1ccc(Cl)cc1	ROS inducer 84
COc1ccc([Si](C)(C)[C@H]2[C@H](CCO)O[C@@]3(C(=O)N(Cc4ccccc4)c4ccc(N5CCCCC5=O)cc43)[C@@H]2C)cc1	none
O=C(CSc1nnnn1-c1ccccc1)Nc1cc(Cl)ccc1C(=O)O	ROS inducer 153.7
O=C1O[C@H](c2ccccc2)[C@H](c2ccccc2)N2[C@H]1[C@@H](C(=O)N1CCCCCCC1)[C@]1(C(=O)Nc3ccccc31)[C@H]2c1ccccc1OCCO	none
O=c1c(O)c(-c2ccc(O)cc2)oc2cc(OC3O[C@H](CO)[C@@H](O)[C@H](O)[C@H]3O)cc(O)c12 (stereo not given in full)	none
COc1ccc(S(=O)(=O)Nc2ccc3c(c2)CC(=O)N([C@@H](C)CO)C[C@@H](C)[C@@H](CN(C)C(=O)Nc2cccc4ccccc24)O3)cc1	none
NC(=O)[C@@H]1[C@H]2C(=O)O[C@H](c3ccccc3)[C@H](c3ccccc3)N2[C@H](c2ccc(O)cc2)[C@@]12C(=O)Nc1ccc(C#CC3(O)CCCCCC3)cc12	none
CCOc1ccc(S(=O)(=O)N2CCCCC2)cc1-c1nc2c(C(C)(C)C)nn(C)c2c(=O)[nH]1	ROS inducer 170
N#CCCN(Cc1ccccc1)C(=O)c1ccccc1[N+](=O)[O-]	none
Cc1noc(C)c1NC(=O)Nc1ccc2c(c1)CC(=O)N([C@H](C)CO)C[C@@H](C)[C@@H](CN(C)Cc1ccc3c(c1)OCO3)O2	none
COCCOC(=O)N1C(=O)[C@@]2(c3cc(C#CC4=CCCCC4)ccc31)[C@H](C(=O)N1CCN(c3ncccn3)CC1)[C@H]1C(=O)O[C@H](c3ccccc3)[C@H](c3ccccc3)N1[C@@H]2c1ccccc1OCCO	ROS inducer 128
COCCOC(=O)N1C(=O)[C@@]2(c3cc(C#CCC(C(=O)OC)C(=O)OC)ccc31)[C@H](c1ccc(O)cc1)N1[C@H](c3ccccc3)[C@H](c3ccccc3)OC(=O)[C@H]1[C@@H]2C(=O)N1CCc2cc(OC)c(OC)cc2C1	none
Cc1ccc2c(C)nc(NC3=NC(C(=O)Nc4ccc(Cl)c(Cl)c4)CC(=O)N3)nc2c1 (stereo not given)	none
CCc1ccc(N2NC(=O)/C(=C/c3ccc4c(c3)n(C)c(=O)n4C)C2=O)cc1	none
C[C@@H]1CN([C@H](C)CO)C(=O)Cc2cc(NS(=O)(=O)c3ccccc3)ccc2O[C@H]1CN(C)S(=O)(=O)c1ccc(Cl)cc1	none
C[C@H]1CN([C@@H](C)CO)C(=O)Cc2cc(NS(=O)(=O)c3ccccc3)ccc2O[C@H]1CN(C)S(=O)(=O)c1ccc(F)cc1	none
COC(=O)c1cc(OC)c(OC)cc1NC(=O)CSc1nc2ccccc2o1	none
C[C@H](CO)N1C[C@H](C)[C@@H](CN(C)C(=O)Nc2ccc(C(F)(F)F)cc2)OCc2cnnn2CCCC1=O	none
COC(=O)C1=C(C)NC2=C(C(=O)CC(c3ccccc3)C2)C1c1ccccc1OC(C)C (stereo not given)	none
Cc1cc(Br)c(NC(=O)CSc2nc3ccccc3[nH]2)cc1C	none
CCOC(=O)c1c(O)c(O)c(C(=O)OCC)n1-c1ccc(OC)cc1	none
Cc1noc(C)c1S(=O)(=O)N(C)C[C@@H]1Oc2ccc(NS(=O)(=O)c3ccc(Cl)cc3)cc2C(=O)N([C@@H](C)CO)C[C@@H]1C	none
O=C(CCSc1nc(-c2ccccc2)cs1)Nc1ccccc1	ROS inducer 106
